# PubChem BioAssay
# Where “and” joins values, the source holds several entries; their conditions need not be identical. Equal values may be shown once. Inconclusive results are not listed. Calls of active or inactive are those of the source.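 The calls were made as follows, unless noted: active = normalized viability below 100% at a tested concentration; inactive = the rest.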
# What was measured:
# [1] = viability loss in pontine glioma line – cell-based, SU-DIPG-XVII, MIPE5.0, CellTiter-Glo, qHTS, dose response (AID 1347060; cut-off not given, nearly all actives have AC50 up to about 26 µM;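 as to AC50: cells exposed to compound for 48 hours before viability readout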); details: CellTiter-Glo ATP luminescence
# [2] = viability loss in pontine glioma line – cell-based, SU-DIPG-XIII, MIPE5.0, CellTiter-Glo, qHTS, dose response (AID 1347064; cut-off not given, nearly all actives have AC50 up to about 23 µM;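 as to AC50: cells exposed to compound for 48 hours before the viability read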); details: CellTiter-Glo ATP luminescence
# [3] = JHH-DIPG-1 glioma cell viability, MIPE5.0 library, CellTiter-Glo luminescence, qHTS (AID 1347067; cut-off not given, nearly all actives have AC50 up to about 26 µM;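 also: cells exposed to compound for 48 hours before readout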); details: JHH-DIPG-1 glioma viability, CellTiter-Glo ATP luminescence
# [4] = growth inhibition of DIPG cells – cell-based, MIPE5.0 library, qHTS (AID 1347068; cut-off not given, nearly all actives have IC50 up to about 30 µM;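 as to IC50: cells exposed to compound for 48 hours before viability readout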); details: SU-DIPG-XXV viability
# [5] = viability loss in pontine glioma line – cell-based, SU-DIPG-XXV, MIPE5.0, CellTiter-Glo, qHTS, dose response (AID 1347065; cut-off not given, nearly all actives have AC50 up to about 26 µM;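 also: cells exposed to compound for 48 hours before ATP readout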); details: CellTiter-Glo ATP luminescence
# [6] = viability loss with induced miR-34 in A549 – imaging, A549 dox-inducible miR-34, nuclei and caspase counts, primary screen (AID 1347080;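 active = compounds whose cell count with miR-34 switched on is under 0.7 times the count with it off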); details: A549 miR-34 inducible, Hoechst nuclei count, 48 h
# [7] = MELAS cybrid and Rieske KO viability enhancers – cell-based, MELAS cybrids, Rieske KO mouse fibroblasts, CellTiter-Glo, primary screen (AID 1508586;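 active = mean z-score across replicates of 1.96 or higher in either the MELAS or the Rieske mutant cell line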;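 also: z relative to plate mean and SD of compound and empty wells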); details: low glucose
# [8] = P. berghei load reduction in hepatocytes – cell-based, HepG2, luciferase luminescence, HepG2 viability, primary screen (AID 624349; in the data active = parasite load remaining mostly below about 12%, no sharp cut-off; inactive = mostly above about 10%;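 also: 100% = mean of DMSO negative control wells on the same plate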); details: P. berghei liver stage in HepG2, luciferase luminescence, concentration not given here; parasite load remaining: stronger effect = lower value; viability: measured here: HepG2 viability without parasites
# [9] = tested on: Hepatitis C virus NS3 helicase; experiment: blockers of NS3h binding to ssDNA – biochemical, fluorescence polarization, LOPAC1280 library, primary screen (AID 687035; in the data active = inhibition above about 37%); details: Purified HCV NS3 helicase, Cy5-dT15 ssDNA binding fluorescence polarization; stronger effect = higher value; concentration not given here
# [10] = compounds altering Cy5-DNA-NS3h complex signal – biochemical, LOPAC1280, artefact control for HCV NS3 helicase inhibitor project (AID 687037; call rule not given here); details: Cy5-DNA-NS3h complex fluorescence interference counterscreen
# [11] = blockers of cellular phospholipid synthesis – cell-based, LOPAC library, screen 4, primary screen (AID 1347384; call rule not given here); details: animal cells, phospholipid biosynthesis inhibition screen; at 10 µM
# [12] = galactose survival enhancers in mitochondrial complex I cybrids – cell-based, galactose medium, ATP luminescence, primary screen (AID 1645843;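 active = z-score of at least 1.8 in each of two replicates, scored against plate mean and spread of sample wells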;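 also: positive z means more ATP and so rescue of galactose-driven cybrid death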); details: complex I mutant cybrid cells, 72 h, stronger effect = higher value
# [13] = drug combination growth inhibition, ovarian cancer – cell-based, oncology-focused library, rucaparib conditional, profiling panel (AID 1508598); details: patient-derived ovarian cancer cells, CellTiter-Glo viability, 144 h, stronger effect = lower value
# [14] = growth inhibition of DIPG cells – cell-based, MIPE4.0 library, CellTiter-Glo luminescence, qHTS (AID 1347066; cut-off not given, nearly all actives have AC50 up to about 30 µM;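 also: cells exposed to compound for 48 hours before readout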); details: SU-DIPG-VI viability, CellTiter-Glo ATP luminescence
# [15] = stronger effect = lower value, cell number ratio, induced over uninduced
# [16] = measured here: relative caspase fold change +Dox/-Dox
# [17] = measured here: total cells with miR-34 induction, stronger effect = lower value
# [18] = measured here: total cells without miR-34 induction
# [19] = MELAS cybrid survival, CellTiter-Glo 48 h, stronger effect = higher value
# [20] = Rieske KO mouse fibroblast survival, CellTiter-Glo 72 h
structure (smiles),measurement,setting,value
C[C@@H]1CN(CC(=O)N2CC(C)(C)c3ncc(Cc4ccc(F)cc4)cc32)[C@@H](CN2CCOC[C@H]2C)CN1,outcome,[1],inactive
same,outcome,[2],inactive
same,outcome,[3],inactive
same,outcome,[4],inactive
CN1CCN(C2CCN(C(=O)Nc3cc(Oc4ccc(NC(=O)C5(C(=O)Nc6ccc(F)cc6)CC5)c(F)c4)ccn3)CC2)CC1,AC50,[1],18.6 µM (active)
same,AC50,[2],20.9 µM (active)
same,AC50,[5],13.2 µM (active)
same,IC50,[4],23.5 µM (active)
same,fold change,[6]; [15],0.875 (inactive)
same,fold change,[6]; [16],0.529
same,cell count,[6]; [17],3130
same,cell count,[6]; [18],3570
same,z-score,[7]; [19],-0.56 (inactive)
same,z-score,[7]; [20],0.282
c1cc(-c2cnn3cc(-c4ccc(N5CCNCC5)cc4)cnc23)c2cccnc2c1,AC50,[1],7.42 µM (active)
same,AC50,[2],6.61 µM (active)
same,AC50,[5],7.42 µM (active)
same,IC50,[4],9.34 µM (active)
same,fold change,[6]; [15],1.02 (inactive)
same,fold change,[6]; [16],0.321
same,cell count,[6]; [17],216
same,cell count,[6]; [18],212
same,z-score,[7]; [19],1.7 (inactive)
same,z-score,[7]; [20],0.379
O=[N+]([O-])c1ccc(-c2nc(-c3ccc(F)cc3)c(-c3ccncc3)[nH]2)cc1,parasite load remaining,[8],29.6% (inactive)
same,viability,[8],67.5%
same,inhibition,[9],1% (inactive)
same,fluorescence ratio (interference),[10],1 (inactive)
same,AC50,[1],26.3 µM (active)
same,AC50,[2],18.6 µM (active)
same,AC50,[5],26.3 µM (active)
same,outcome,[4],inactive
same,fold change,[6]; [15],1.15 (inactive) and 0.939 (inactive)
same,fold change,[6]; [16],1.13 and 1.14
same,cell count,[6]; [17],4420 and 5750
same,cell count,[6]; [18],3850 and 6120
same,outcome,[11],inactive
same,z-score,[12],-0.155 (inactive)
Cc1ncc(NC(=O)c2ccc(CN3CCN(C)CC3)c(C(F)(F)F)c2)cc1Nc1nccc(-c2cccnc2)n1,AC50,[1],23.5 µM (active)
same,AC50,[2],9.34 µM (active)
same,AC50,[5],18.6 µM (active)
same,outcome,[4],inactive
Cc1nc(NC(=O)N2CCCC2C(N)=O)sc1-c1ccnc(C(C)(C)C(F)(F)F)c1 (stereo unspecified),AC50,[1],5.25 µM (active)
same,AC50,[2],2.63 µM (active)
same,AC50,[5],2.35 µM (active)
same,IC50,[4],13.2 µM (active)
same,fold change,[6]; [15],0.937 (inactive)
same,fold change,[6]; [16],0.696
same,cell count,[6]; [17],5770
same,cell count,[6]; [18],6170
same,z-score,[7]; [19],-0.255 (inactive)
same,z-score,[7]; [20],-0.201
O=C(O)c1ccc(O)c2ncccc12,outcome,[1],inactive
same,AC50,[2],20.9 µM (active)
same,outcome,[5],inactive
same,outcome,[4],inactive
same,fold change,[6]; [15],0.933 (inactive)
same,fold change,[6]; [16],0.445
same,cell count,[6]; [17],8640
same,cell count,[6]; [18],9260
same,z-score,[7]; [19],-0.339 (inactive)
same,z-score,[7]; [20],0.0902
same,viability,"[13]; at 0.000305 µM, OCI-C5x cells, with rucaparib 10 µM, 100% = cells with rucaparib alone",112% (inactive)
same,viability,"[13]; at 0.000305 µM, OCI-C5x cells, without rucaparib",117% (inactive)
same,viability,"[13]; at 0.000305 µM, OCI-P5x cells, with rucaparib 20 µM, 100% = cells with rucaparib alone",94.2% (active)
same,viability,"[13]; at 0.000305 µM, OCI-P5x cells, without rucaparib",89.3% (active)
same,viability,"[13]; at 0.00122 µM, OCI-C5x cells, with rucaparib 10 µM, 100% = cells with rucaparib alone",120% (inactive)
same,viability,"[13]; at 0.00122 µM, OCI-C5x cells, without rucaparib",123% (inactive)
same,viability,"[13]; at 0.00122 µM, OCI-P5x cells, with rucaparib 20 µM, 100% = cells with rucaparib alone",101% (inactive)
same,viability,"[13]; at 0.00122 µM, OCI-P5x cells, without rucaparib",97.9% (active)
same,viability,"[13]; at 0.00488 µM, OCI-C5x cells, with rucaparib 10 µM, 100% = cells with rucaparib alone",120% (inactive)
same,viability,"[13]; at 0.00488 µM, OCI-C5x cells, without rucaparib",116% (inactive)
same,viability,"[13]; at 0.00488 µM, OCI-P5x cells, with rucaparib 20 µM, 100% = cells with rucaparib alone",103% (inactive)
same,viability,"[13]; at 0.00488 µM, OCI-P5x cells, without rucaparib",98.1% (active)
same,viability,"[13]; at 0.0195 µM, OCI-C5x cells, with rucaparib 10 µM, 100% = cells with rucaparib alone",127% (inactive)
same,viability,"[13]; at 0.0195 µM, OCI-C5x cells, without rucaparib",113% (inactive)
same,viability,"[13]; at 0.0195 µM, OCI-P5x cells, with rucaparib 20 µM, 100% = cells with rucaparib alone",100% (inactive)
same,viability,"[13]; at 0.0195 µM, OCI-P5x cells, without rucaparib",105% (inactive)
same,viability,"[13]; at 0.0781 µM, OCI-C5x cells, with rucaparib 10 µM, 100% = cells with rucaparib alone",112% (inactive)
same,viability,"[13]; at 0.0781 µM, OCI-C5x cells, without rucaparib",120% (inactive)
same,viability,"[13]; at 0.0781 µM, OCI-P5x cells, with rucaparib 20 µM, 100% = cells with rucaparib alone",98.2% (active)
same,viability,"[13]; at 0.0781 µM, OCI-P5x cells, without rucaparib",103% (inactive)
same,viability,"[13]; at 0.313 µM, OCI-C5x cells, with rucaparib 10 µM, 100% = cells with rucaparib alone",108% (inactive)
same,viability,"[13]; at 0.313 µM, OCI-C5x cells, without rucaparib",121% (inactive)
same,viability,"[13]; at 0.313 µM, OCI-P5x cells, with rucaparib 20 µM, 100% = cells with rucaparib alone",96.3% (active)
same,viability,"[13]; at 0.313 µM, OCI-P5x cells, without rucaparib",102% (inactive)
same,viability,"[13]; at 1.25 µM, OCI-C5x cells, with rucaparib 10 µM, 100% = cells with rucaparib alone",110% (inactive)
same,viability,"[13]; at 1.25 µM, OCI-C5x cells, without rucaparib",115% (inactive)
same,viability,"[13]; at 1.25 µM, OCI-P5x cells, with rucaparib 20 µM, 100% = cells with rucaparib alone",98.5% (active)
same,viability,"[13]; at 1.25 µM, OCI-P5x cells, without rucaparib",106% (inactive)
same,viability,"[13]; at 5 µM, OCI-C5x cells, with rucaparib 10 µM, 100% = cells with rucaparib alone",115% (inactive)
same,viability,"[13]; at 5 µM, OCI-C5x cells, without rucaparib",122% (inactive)
same,viability,"[13]; at 5 µM, OCI-P5x cells, with rucaparib 20 µM, 100% = cells with rucaparib alone",111% (inactive)
same,viability,"[13]; at 5 µM, OCI-P5x cells, without rucaparib",111% (inactive)
CN1C(N)=N[C@](C)(c2cc(NC(=O)c3ccc(F)cn3)ccc2F)CS1(=O)=O,outcome,[1],inactive
same,outcome,[2],inactive
same,outcome,[3],inactive
same,outcome,[4],inactive
[2H]C([2H])([2H])C(O)([C@@H](C)/C=C/[C@@H](C)[C@H]1CC[C@H]2/C(=C/C=C3C[C@@H](O)C[C@H](O)C3)CCC[C@]12C)C([2H])([2H])[2H],outcome,[1],inactive
same,outcome,[2],inactive
same,outcome,[3],inactive
O=C(Nc1ccc2c(=O)cc(-c3nn[nH]n3)oc2c1)c1ccc(OCCCCc2ccccc2)cc1,outcome,[1],inactive
same,outcome,[2],inactive
same,outcome,[5],inactive
same,outcome,[4],inactive
same,fold change,[6]; [15],0.988 (inactive)
same,fold change,[6]; [16],0.807
same,cell count,[6]; [17],7750
same,cell count,[6]; [18],7840
same,z-score,[7]; [19],-0.481 (inactive)
same,z-score,[7]; [20],-0.277
CNC(=O)c1ccc2c(C(=Nc3cccc(CN(C)C)c3)c3ccccc3)c(O)[nH]c2c1,outcome,[1],inactive
same,outcome,[2],inactive
same,outcome,[14],inactive
same,outcome,[3],inactive
same,outcome,[4],inactive
same,fold change,[6]; [15],0.967 (inactive)
same,fold change,[6]; [16],0.894
same,cell count,[6]; [17],7720
same,cell count,[6]; [18],7990
same,z-score,[7]; [19],-0.483 (inactive)
same,z-score,[7]; [20],-0.984
Cc1nn(C)c(COc2ccc(N3CCN(S(=O)(=O)N(C)C)CC3)cc2)c1-c1cccc2c(CCCOc3cccc4ccccc34)c(C(=O)O)n(CCN3CCOCC3)c12,AC50,[1],14.8 µM (active)
same,AC50,[2],18.6 µM (active)
same,AC50,[3],18.6 µM (active)
same,outcome,[4],inactive
